The values below come from ChEMBL document CHEMBL2218924, “A broad activity screen in support of a chemogenomic map for kinase signalling research and drug discovery” (Biochem J, 2013).

Experiment [1] has as its target Homeodomain-interacting protein kinase 3 (Homo sapiens) (UniProt Q9H422). The note with it: at 10 µM.
In experiment [2] the target is T1, Serine/threonine-protein kinase haspin (Homo sapiens) (UniProt Q8TF76).
T1 sequence (whole entry): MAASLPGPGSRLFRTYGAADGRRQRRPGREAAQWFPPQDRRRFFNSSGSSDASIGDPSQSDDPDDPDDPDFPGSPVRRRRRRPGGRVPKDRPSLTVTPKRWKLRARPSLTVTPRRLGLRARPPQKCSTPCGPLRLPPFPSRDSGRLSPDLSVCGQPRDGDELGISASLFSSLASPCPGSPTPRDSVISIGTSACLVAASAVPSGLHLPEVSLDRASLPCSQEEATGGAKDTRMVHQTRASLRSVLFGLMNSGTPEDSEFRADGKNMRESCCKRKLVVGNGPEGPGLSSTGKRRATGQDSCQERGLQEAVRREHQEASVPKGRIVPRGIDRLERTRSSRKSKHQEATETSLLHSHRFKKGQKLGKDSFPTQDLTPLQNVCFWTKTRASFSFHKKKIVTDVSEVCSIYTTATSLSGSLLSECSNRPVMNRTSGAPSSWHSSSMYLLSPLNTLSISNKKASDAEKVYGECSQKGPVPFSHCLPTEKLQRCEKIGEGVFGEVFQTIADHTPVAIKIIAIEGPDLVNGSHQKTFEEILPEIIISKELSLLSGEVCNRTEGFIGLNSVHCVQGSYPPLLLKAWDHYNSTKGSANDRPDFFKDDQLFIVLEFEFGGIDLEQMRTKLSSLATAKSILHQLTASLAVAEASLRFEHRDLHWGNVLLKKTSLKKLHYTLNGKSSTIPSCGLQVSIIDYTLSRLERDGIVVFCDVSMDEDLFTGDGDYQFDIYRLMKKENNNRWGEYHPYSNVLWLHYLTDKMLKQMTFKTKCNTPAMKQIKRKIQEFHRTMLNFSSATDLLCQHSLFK
The note with it: at 1 µM.

Experiment [3] has as its target T1, Serine/threonine-protein kinase haspin (Homo sapiens). The note with it: at 10 µM.
The target in experiment [4] is Tyrosine-protein kinase HCK (Homo sapiens) (UniProt P08631). The note with it: at 1 µM.
Chain of Tyrosine-protein kinase HCK (Homo sapiens) (P08631 2-526 limits assumed): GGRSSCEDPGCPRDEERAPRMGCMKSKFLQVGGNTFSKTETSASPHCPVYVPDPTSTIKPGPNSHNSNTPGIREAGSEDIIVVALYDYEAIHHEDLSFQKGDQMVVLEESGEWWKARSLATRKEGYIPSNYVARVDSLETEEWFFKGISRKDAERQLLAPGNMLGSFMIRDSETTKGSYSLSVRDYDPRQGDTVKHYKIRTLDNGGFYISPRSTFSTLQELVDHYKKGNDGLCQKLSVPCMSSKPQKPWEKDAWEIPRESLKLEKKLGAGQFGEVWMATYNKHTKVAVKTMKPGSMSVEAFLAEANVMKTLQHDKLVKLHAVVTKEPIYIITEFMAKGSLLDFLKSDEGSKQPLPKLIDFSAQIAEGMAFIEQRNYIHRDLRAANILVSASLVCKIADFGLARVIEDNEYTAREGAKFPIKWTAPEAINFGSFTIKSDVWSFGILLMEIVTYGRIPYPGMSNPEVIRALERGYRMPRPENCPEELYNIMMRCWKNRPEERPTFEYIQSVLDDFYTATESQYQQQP
The target is the same in experiment [5]. The note with it: at 10 µM.
Experiment [6] shares this target. The note with it: at 10 µM. The source holds these as a separate data set.
Experiment [7] concerns the target Insulin-like growth factor 1 receptor (Homo sapiens) (UniProt P08069). The note with it: at 1 µM.
The target is the same in experiment [8]. The note with it: at 10 µM.
Experiment [9] has as its target T2, Protein kinase C zeta type (Homo sapiens) (UniProt Q05513).
T2 sequence (whole entry): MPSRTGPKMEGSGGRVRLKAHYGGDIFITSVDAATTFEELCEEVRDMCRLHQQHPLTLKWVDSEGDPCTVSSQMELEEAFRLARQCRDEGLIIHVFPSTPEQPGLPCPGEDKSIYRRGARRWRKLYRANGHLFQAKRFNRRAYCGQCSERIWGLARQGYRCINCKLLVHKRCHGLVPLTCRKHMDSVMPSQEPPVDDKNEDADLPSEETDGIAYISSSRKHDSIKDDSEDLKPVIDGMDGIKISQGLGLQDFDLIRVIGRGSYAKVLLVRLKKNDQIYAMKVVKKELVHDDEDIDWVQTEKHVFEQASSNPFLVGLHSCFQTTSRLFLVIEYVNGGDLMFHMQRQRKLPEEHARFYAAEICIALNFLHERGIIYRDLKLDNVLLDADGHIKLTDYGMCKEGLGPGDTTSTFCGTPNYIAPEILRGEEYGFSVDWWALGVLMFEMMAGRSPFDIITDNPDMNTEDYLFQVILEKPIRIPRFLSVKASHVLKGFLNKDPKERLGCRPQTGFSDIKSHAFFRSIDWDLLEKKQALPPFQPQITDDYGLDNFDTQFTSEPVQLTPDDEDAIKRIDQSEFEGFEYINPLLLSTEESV
The note with it: at 10 µM.

The target in experiment [10] is Tyrosine-protein kinase HCK (Homo sapiens) (UniProt P08631). The note with it: at 1 µM. This is another data set of the same source.

Chain of Insulin-like growth factor 1 receptor (Homo sapiens) (P08069 31-736 limits assumed): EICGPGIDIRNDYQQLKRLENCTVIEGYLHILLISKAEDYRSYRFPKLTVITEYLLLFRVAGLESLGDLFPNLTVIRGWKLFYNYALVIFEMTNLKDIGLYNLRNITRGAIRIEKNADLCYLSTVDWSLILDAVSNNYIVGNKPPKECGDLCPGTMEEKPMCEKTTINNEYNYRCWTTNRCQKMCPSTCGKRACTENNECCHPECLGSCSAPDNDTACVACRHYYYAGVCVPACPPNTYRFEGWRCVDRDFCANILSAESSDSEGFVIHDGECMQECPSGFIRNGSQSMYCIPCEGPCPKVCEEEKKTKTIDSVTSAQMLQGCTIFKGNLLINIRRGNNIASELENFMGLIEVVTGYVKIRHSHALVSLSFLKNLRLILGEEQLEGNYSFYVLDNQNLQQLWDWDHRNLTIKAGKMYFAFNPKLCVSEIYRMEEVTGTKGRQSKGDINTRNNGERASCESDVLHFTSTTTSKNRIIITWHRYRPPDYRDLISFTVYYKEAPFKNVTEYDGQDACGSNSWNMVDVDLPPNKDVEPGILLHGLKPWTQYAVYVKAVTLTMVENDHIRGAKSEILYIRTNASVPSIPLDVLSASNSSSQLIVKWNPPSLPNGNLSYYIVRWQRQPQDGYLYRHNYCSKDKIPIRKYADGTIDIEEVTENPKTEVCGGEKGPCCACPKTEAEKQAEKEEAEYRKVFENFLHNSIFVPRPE
Chain of Insulin-like growth factor 1 receptor (Homo sapiens) (P08069 741-1367 limits assumed): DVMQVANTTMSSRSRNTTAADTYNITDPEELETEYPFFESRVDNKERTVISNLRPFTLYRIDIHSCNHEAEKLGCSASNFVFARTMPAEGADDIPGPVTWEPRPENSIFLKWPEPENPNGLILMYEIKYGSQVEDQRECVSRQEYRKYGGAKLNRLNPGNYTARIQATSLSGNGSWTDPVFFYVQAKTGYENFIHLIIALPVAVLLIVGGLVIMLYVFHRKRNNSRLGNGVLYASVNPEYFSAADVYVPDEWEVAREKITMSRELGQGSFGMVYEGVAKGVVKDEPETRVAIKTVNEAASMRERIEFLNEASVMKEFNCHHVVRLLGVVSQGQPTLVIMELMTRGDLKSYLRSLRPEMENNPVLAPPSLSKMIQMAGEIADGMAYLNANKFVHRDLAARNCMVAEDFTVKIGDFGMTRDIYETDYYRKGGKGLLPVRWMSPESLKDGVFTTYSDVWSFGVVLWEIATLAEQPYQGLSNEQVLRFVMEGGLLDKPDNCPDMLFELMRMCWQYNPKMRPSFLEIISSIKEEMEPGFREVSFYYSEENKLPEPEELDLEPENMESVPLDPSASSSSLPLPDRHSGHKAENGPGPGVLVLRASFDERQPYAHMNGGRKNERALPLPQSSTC
Chain of Homeodomain-interacting protein kinase 3 (Homo sapiens) (Q9H422 whole entry, looked up): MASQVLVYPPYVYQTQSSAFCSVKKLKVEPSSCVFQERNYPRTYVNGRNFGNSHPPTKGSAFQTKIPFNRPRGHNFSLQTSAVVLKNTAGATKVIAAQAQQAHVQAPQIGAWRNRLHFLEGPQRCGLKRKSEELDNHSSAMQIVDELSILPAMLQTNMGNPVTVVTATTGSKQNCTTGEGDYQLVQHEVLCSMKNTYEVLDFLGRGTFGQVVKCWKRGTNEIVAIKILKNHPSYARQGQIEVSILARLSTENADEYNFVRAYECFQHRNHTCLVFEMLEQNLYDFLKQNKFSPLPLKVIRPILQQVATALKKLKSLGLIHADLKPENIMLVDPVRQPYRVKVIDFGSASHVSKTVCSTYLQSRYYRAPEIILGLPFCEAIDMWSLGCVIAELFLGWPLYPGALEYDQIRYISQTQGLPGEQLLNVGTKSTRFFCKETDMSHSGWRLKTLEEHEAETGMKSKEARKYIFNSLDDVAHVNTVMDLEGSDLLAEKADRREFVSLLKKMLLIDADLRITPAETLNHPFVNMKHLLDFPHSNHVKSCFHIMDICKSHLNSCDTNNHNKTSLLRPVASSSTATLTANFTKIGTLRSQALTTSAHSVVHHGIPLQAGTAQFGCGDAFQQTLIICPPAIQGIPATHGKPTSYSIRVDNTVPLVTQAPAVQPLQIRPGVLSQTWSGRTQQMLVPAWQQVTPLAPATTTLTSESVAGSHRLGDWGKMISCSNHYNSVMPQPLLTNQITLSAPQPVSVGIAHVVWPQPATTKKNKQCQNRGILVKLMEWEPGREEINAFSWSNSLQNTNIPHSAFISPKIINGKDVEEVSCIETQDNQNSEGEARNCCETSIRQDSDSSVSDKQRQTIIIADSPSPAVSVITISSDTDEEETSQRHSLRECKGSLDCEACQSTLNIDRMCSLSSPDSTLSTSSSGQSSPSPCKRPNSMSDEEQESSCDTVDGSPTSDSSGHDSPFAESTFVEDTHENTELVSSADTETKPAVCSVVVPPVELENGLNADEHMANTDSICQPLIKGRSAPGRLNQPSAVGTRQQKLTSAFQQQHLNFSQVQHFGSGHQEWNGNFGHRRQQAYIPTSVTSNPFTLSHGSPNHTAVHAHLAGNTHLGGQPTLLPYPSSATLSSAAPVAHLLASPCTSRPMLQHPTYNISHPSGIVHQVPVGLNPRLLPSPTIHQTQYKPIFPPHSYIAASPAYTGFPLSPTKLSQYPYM

Regarding `CO[C@H]1[C@@H](OC)C[C@H](C)[C@@H](OC)C2=CC(=O)C=C(NC(=O)/C(C)=C/C=C/[C@H](OC)[C@@H](OC(N)=O)/C(C)=C/[C@@H]1C)C2=O`, the residual activity (as a rule, the signal under treatment as a percentage of the control signal) in experiment [1] turned out to be 105%; in experiment [2], 88%; in [3], 78%; in experiment [4] it was 78%; in [5] it was 76%; in experiment [6], 103%. Besides, the residual activity turned out to be 137% in experiment [7], 113% in experiment [8] and 106% in [9].

For the compound `Cc1cc2ncc(-c3ccccc3)nc2cc1C`, the residual activity in experiment [1] was 107%; in experiment [2], 87%; in [3] it was 83%; in [4], 68%; in experiment [5], 55%; in experiment [10] it was 105%. Also, the residual activity was found to be 99% in experiment [6], 131% in experiment [7], 144% in [8] and 104% in [9].

In the case of `O=c1c2ccccc2[nH]c(=S)n1CCN1CCC(=C(c2ccc(F)cc2)c2ccc(F)cc2)CC1`, the residual activity in experiment [1] amounted to 88%; in experiment [2] it was 84%; in experiment [3], 52%; in experiment [4] it was 73%; in experiment [5], 38%; in experiment [10], 101%. The residual activity amounted to 101% in experiment [6], 119% in experiment [7], 104% in experiment [8] and 94% in [9].

`CCN(CC)CCCCN1c2ccccc2Oc2ccc(Cl)cc21`: the residual activity in experiment [1] worked out at 99%; in experiment [2], 81%; in experiment [3], 36%; in experiment [4] it was 101%; in experiment [5] it was 103%; in experiment [10], 109%. The residual activity was 112% in experiment [6], 136% in [7], 90% in experiment [8] and 112% in experiment [9].

With `N#CC(C#N)=C(N)/C(C#N)=C/c1ccc(O)cc1`, the residual activity was 88% in experiment [2]; 65% in experiment [3]; 84% in experiment [4]; 64% in [5]; 99% in experiment [10]; 87% in [6].

`Cc1cccc(-c2[nH]c(C(C)(C)C)nc2-c2ccc3c(c2)OCO3)n1`: the residual activity in experiment [2] was found to be 92%; in [3], 75%; in [4], 94%; in experiment [5], 79%; in [10], 102%; in experiment [6], 99%.

In the case of `COc1cc2ncc(-c3ccccc3)nc2cc1OC`, the residual activity in [1] stood at 100%; in [2], 76%; in experiment [3], 64%; in experiment [4] it was 69%; in experiment [5], 56%; in experiment [7], 133%.

For `COc1cccc(-c2cc(=O)c3ccccc3o2)c1N`, the residual activity in [1] came out at 98%; in [2], 118%; in [3], 81%; in [4], 88%; in [5] it was 87%; in experiment [10] it was 106%. Also, the residual activity in experiment [6] was determined as 105%; in [7] it was 91%; in [8], 127%; in experiment [9], 105%.

Take `Cn1cnc2cc3c(Nc4cccc(Br)c4)ncnc3cc21`: the residual activity was found to be 95% in experiment [1]; 108% in experiment [2]; 59% in experiment [3]; 52% in [4]; 21% in [5]; 51% in experiment [10]. Also, the residual activity in experiment [6] was found to be 25%; in [7], 145%; in experiment [8], 103%; in experiment [9], 101%.

As for `CO[C@@H]1[C@H](N(C)C(=O)c2ccccc2)C[C@H]2O[C@]1(C)n1c3ccccc3c3c4c(c5c6ccccc6n2c5c31)C(=O)NC4`, the residual activity came to 68% in experiment [1]; 78% in experiment [2]; 43% in [3]; 7% in experiment [4]; 5% in [5]; 12% in experiment [6]. Also, the residual activity in experiment [7] came out at 115%; in [8], 68%; in experiment [9], 102%.

For the compound `Nc1ccc2ncnc(NCCc3ccc(Oc4ccccc4)cc3)c2c1`, the residual activity in experiment [1] was 93%; in experiment [2], 75%; in [3] it was 23%; in [4], 67%; in experiment [5], 32%; in experiment [10], 97%. Also, the residual activity in [6] was determined as 89%; in experiment [7], 138%; in experiment [8] it was 114%; in [9], 96%.

On to `c1ccc2c(-c3ccncc3)c[nH]c2c1`, for which the residual activity was found to be 91% in experiment [1]; 48% in [2]; 8% in [3]; 68% in experiment [4]; 65% in [5]; 104% in experiment [10]. The residual activity in experiment [6] turned out to be 89%; in experiment [9], 84%.

As for `N#CCCc1ccc2c(c1)-c1[nH]c3ccc([N+](=O)[O-])cc3c1CC(=O)N2`, the residual activity in experiment [3] came out at 74%; in [4] it was 30%; in experiment [5], 6%; in [10], 27%; in [6], 16%; in experiment [7], 117%. Besides, the residual activity in [8] stood at 144%; in [9], 41%.

`O=Nc1c(-c2c(O)[nH]c3ccccc23)[nH]c2ccccc12`: the residual activity stood at 19% in experiment [1]; 26% in experiment [2]; 19% in experiment [3]; 15% in experiment [4]; 5% in experiment [5]; 8% in experiment [10]. In addition, the residual activity in [6] worked out at 1%; in [7], 37%; in [8], 26%; in [9] it was 98%.

For the compound `CCN(CC)C(=O)c1ccc(Nc2nc(OCC3CCCCC3)c3nc[nH]c3n2)cc1`, the residual activity in [1] worked out at 62%; in [4], 31%; in [5], 5%; in [10], 43%; in experiment [6], 7%; in experiment [9], 95%.

Consider `Cc1cncc2cccc(S(=O)(=O)N3CCCN(C(=O)CN)C[C@H]3C)c12`, for which the residual activity is 91% in experiment [2]; 62% in experiment [3]; 69% in experiment [4]; 60% in experiment [5]; 98% in [10]; 73% in experiment [6]. For the same compound, the residual activity was 134% in experiment [7] and 50% in [9].

Consider `CCOc1cc2ncnc(Nc3cccc(Br)c3)c2cc1OCC`, for which the residual activity was 92% in experiment [1]; 97% in experiment [2]; 66% in experiment [3]; 34% in experiment [4]; 6% in [5]; 17% in [10]. Further, the residual activity in experiment [6] worked out at 4%; in experiment [7], 89%; in [8] it was 106%; in [9] it was 69%.

Take `COc1cc2ncnc(N3CCN(C(=O)Nc4ccc(Oc5ccccc5)cc4)CC3)c2cc1OC`: the residual activity was 102% in experiment [1]; 79% in [2]; 82% in [3]; 79% in experiment [4]; 71% in experiment [5]; 91% in [10]. Also, the residual activity in experiment [6] was found to be 85%; in experiment [9], 116%.

`Cc1cc(Nc2nc(-c3ccccc3)nc3ccccc23)n[nH]1`: the residual activity was determined as 103% in experiment [2]; 67% in [3]; 23% in [4]; 4% in [5]; 27% in [10]; 5% in experiment [6]. In addition, the residual activity in [7] came to 17%; in experiment [8] it was 1%; in [9], 102%.
